Laboratory results from PubChem BioAssay AID1159580 (chemical genetic matrix, 2015).
Out of some 5,500 compounds screened, about 2,000 (36%) were called active. Roughly 18% stayed inconclusive and do not appear here. Rule as the data show it: active = normalized growth mostly below about 0.91 (no sharp cut-off); inconclusive = no clear call, values can overlap the other calls; inactive = mostly above about 0.92. The list shows a part of the results.

Test: chemical genetic growth profiling, strain panel (AID 1159580);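 also: tested at 20 µM; growth read once vehicle control cultures reached saturation at 30 °C; 1 = growth at the plate median or of vehicle wells; lower values mean less growth of the strain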
Conditions: growth OD

Measured: normalized growth

CC(C)CCCC(C)C1CCC2C3=CC[C@H]4C[C@@H](O)CC[C@]4(C)C3CC[C@@]21C (some centres not stated)
inactive: S. cerevisiae deletion strains, locus YJR066W, strain TOR1, hits give low values 0.943 | S. cerevisiae deletion strains, locus YJR075W, strain HOC1, hits give low values 0.995 | S. cerevisiae deletion strains, locus YKL009W, strain mrt4, hits give low values 0.997 | S. cerevisiae deletion strains, locus YKL068W, hits give low values 1 | S. cerevisiae deletion strains, locus YKL085W, strain MDH1 (second series), hits give low values 0.988 | S. cerevisiae deletion strains, locus YKL085W, strain MDH1, hits give low values 0.988 | S. cerevisiae deletion strains, locus YKL160W, strain elf1, hits give low values 0.964 | S. cerevisiae deletion strains, locus YKR001C, strain vps1, hits give low values 0.983 | S. cerevisiae deletion strains, locus YKR026C, strain gcn3, hits give low values 0.999 | S. cerevisiae deletion strains, locus YKR091W, strain srl3, hits give low values 0.967 | S. cerevisiae deletion strains, locus YLL001W, strain dnm1, hits give low values 0.988 | S. cerevisiae deletion strains, locus YLL026W, hits give low values 0.988 | S. cerevisiae deletion strains, locus YLL041C, strain sdh2, hits give low values 0.975 | S. cerevisiae deletion strains, locus YLR027C, strain aat2, hits give low values 0.982 | S. cerevisiae deletion strains, locus YLR039C, strain RIC1, hits give low values 0.828 | S. cerevisiae deletion strains, locus YLR058C, strain SHM2, hits give low values 1.02 | S. cerevisiae deletion strains, locus YLR102C, strain apc9, hits give low values 0.99 | S. cerevisiae deletion strains, locus YLR113W, strain HOG1, hits give low values 1.03 | S. cerevisiae deletion strains, locus YLR221C, strain rsa3, hits give low values 0.946 | S. cerevisiae deletion strains, locus YLR258W, strain gsy2, hits give low values 1 | S. cerevisiae deletion strains, locus YLR262C, strain YPT6 (second series), hits give low values 0.859 | S. cerevisiae deletion strains, locus YLR262C, strain YPT6, hits give low values 0.816 | S. cerevisiae deletion strains, locus YLR268W, strain sec22, hits give low values 0.978 | S. cerevisiae deletion strains, locus YLR320W, strain mms22, hits give low values 0.952 | S. cerevisiae deletion strains, locus YLR330W, strain CHS5, hits give low values 1.04 | S. cerevisiae deletion strains, locus YLR342W, strain FKS1 (second series), hits give low values 1.04 | S. cerevisiae deletion strains, locus YLR342W, strain FKS1, hits give low values 0.994 | S. cerevisiae deletion strains, locus YLR357W, strain rsc2, hits give low values 1.04 | S. cerevisiae deletion strains, locus YLR370C, strain arc18, hits give low values 0.964 | S. cerevisiae deletion strains, locus YLR371W, strain rom2, hits give low values 0.998 | S. cerevisiae deletion strains, locus YLR384C, strain iki3, hits give low values 0.985 | S. cerevisiae deletion strains, locus YLR418C, strain cdc73, hits give low values 0.943 | S. cerevisiae deletion strains, locus YML016C, strain PPZ1, hits give low values 1.01 | S. cerevisiae deletion strains, locus YML032C, strain rad52, hits give low values 1 | S. cerevisiae deletion strains, locus YML120C, strain ndi1, hits give low values 0.965 | S. cerevisiae deletion strains, locus YML124C, strain tub3, hits give low values 0.996 | S. cerevisiae deletion strains, locus YMR058W, strain fet3, hits give low values 0.965 | S. cerevisiae deletion strains, locus YMR078C, strain ctf18, hits give low values 0.989 | S. cerevisiae deletion strains, locus YMR125W, strain sto1, hits give low values 1 | S. cerevisiae deletion strains, locus YMR129W, hits give low values 0.992 | S. cerevisiae deletion strains, locus YMR205C, strain PFK2, hits give low values 1 | S. cerevisiae deletion strains, locus YMR223W, strain ubp8, hits give low values 0.99 | S. cerevisiae deletion strains, locus YMR231W, strain pep5, hits give low values 0.991 | S. cerevisiae deletion strains, locus YMR263W, strain SAP30, hits give low values 1.03 | S. cerevisiae deletion strains, locus YMR307W, strain GAS1, hits give low values 1.05 | S. cerevisiae deletion strains, locus YNL067W, strain RPL9B, hits give low values 0.991 | S. cerevisiae deletion strains, locus YNL071W, strain lat1, hits give low values 0.932 | S. cerevisiae deletion strains, locus YNL183C, strain NPR1, hits give low values 0.939 | S. cerevisiae deletion strains, locus YNL209W, strain ssb2, hits give low values 0.987 | S. cerevisiae deletion strains, locus YNL233W, strain BNI4, hits give low values 0.984 | S. cerevisiae deletion strains, locus YNL248C, strain rpa49, hits give low values 0.922 | S. cerevisiae deletion strains, locus YNL250W, strain rad50, hits give low values 0.999 | S. cerevisiae deletion strains, locus YNL271C, strain bni1, hits give low values 0.994 | S. cerevisiae deletion strains, locus YNL298W, strain CLA4, hits give low values 0.985 | S. cerevisiae deletion strains, locus YNL307C, strain MCK1, hits give low values 0.996 | S. cerevisiae deletion strains, locus YNL322C, strain KRE1 (second series), hits give low values 0.98 | S. cerevisiae deletion strains, locus YNR049C, strain mso1, hits give low values 0.982 | S. cerevisiae deletion strains, locus YNR052C, strain pop2, hits give low values 0.984 | S. cerevisiae deletion strains, locus YOL012C, strain htz1 0.805 | S. cerevisiae deletion strains, locus YOL147C, strain pex11, hits give low values 0.994 | S. cerevisiae deletion strains, locus YOR001W, strain rrp6, hits give low values 0.946 | S. cerevisiae deletion strains, locus YOR061W, strain CKA2, hits give low values 1.01 | S. cerevisiae deletion strains, locus YOR069W, strain VPS5, hits give low values 1.01 | S. cerevisiae deletion strains, locus YOR070C, strain gyp1, hits give low values 0.985 | S. cerevisiae deletion strains, locus YOR080W, strain dia2, hits give low values 0.981 | S. cerevisiae deletion strains, locus YOR083W, strain WHI5, hits give low values 0.947 | S. cerevisiae deletion strains, locus YOR106W, strain vam3, hits give low values 0.935 | S. cerevisiae deletion strains, locus YOR136W, strain idh2, hits give low values 0.993 | S. cerevisiae deletion strains, locus YOR144C, strain elg1, hits give low values 0.998 | S. cerevisiae deletion strains, locus YOR184W, strain ser1, hits give low values 0.969 | S. cerevisiae deletion strains, locus YOR231W, strain MKK1, hits give low values 0.976 | S. cerevisiae deletion strains, locus YOR265W, strain rbl2, hits give low values 0.985 | S. cerevisiae deletion strains, locus YOR270C, strain vph1, hits give low values 0.794 | S. cerevisiae deletion strains, locus YOR290C, strain snf2, hits give low values 1.01 | S. cerevisiae deletion strains, locus YOR316C, strain cot1, hits give low values 0.988 | S. cerevisiae deletion strains, locus YPL051W, strain arl3, hits give low values 0.951 | S. cerevisiae deletion strains, locus YPL078C, strain atp4, hits give low values 0.925 | S. cerevisiae deletion strains, locus YPL106C, strain sse1, hits give low values 1.03 | S. cerevisiae deletion strains, locus YPL240C, strain hsp82, hits give low values 0.97 | S. cerevisiae deletion strains, locus YPL241C, strain CIN2, hits give low values 1.01 | S. cerevisiae deletion strains, locus YPL256C, strain CLN2, hits give low values 1 | S. cerevisiae deletion strains, locus YPR119W, strain clb2, hits give low values 0.99 | S. cerevisiae deletion strains, locus YPR141C, strain kar3, hits give low values 0.994 | S. cerevisiae deletion strains, locus YPR163C, strain tif3, hits give low values 0.994 | S. cerevisiae deletion strains, locus YPR167C, strain met16, hits give low values 1.01 | S. cerevisiae deletion strains, strain wtn01, hits give low values 0.97 | S. cerevisiae strains, strain wild type, hits give low values 1.04
